# From PubChem BioAssay (NCATS)
# Inconclusive results are not listed. Values without a mark were called inactive. The source made the active and inactive calls. Calls follow the shape of the dose curve; as a rule, active = well fitted curve in the direction sought with a large enough effect; inconclusive = small, poorly fitted or top-dose-only effect, or another doubt; inactive = no such curve, though single readings can be large; an effect the other way counts as inactive or inconclusive.
# Biological target: Rap guanine nucleotide exchange factor 3 (Homo sapiens) (UniProt O95398)
# Experiment: Counterscreen qHTS for antagonist of cAMP-regulated guanine nucleotide exchange factor 3 (EPAC1) (AID 1645888);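 also: fluorescence loss as bound BODIPY-GDP is released from Rap1B; % of control where 0% means no effect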
# Conditions: Rap1B-BODIPY-GDP nucleotide exchange, fluorescence; series mostly up to 154 µM; activity change, negative = inhibition: at the top concentration
# Procedure, shortened: (§1)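 Measured: fluorescence of BODIPY-GDP bound to Rap1B, which falls as exchange proceeds. Conditions include 50 uM competing GDP, 5 and 30 min reads, and a later cAMP challenge for antagonist detection.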
# Chain of Rap guanine nucleotide exchange factor 3 (Homo sapiens) (O95398 whole entry, looked up): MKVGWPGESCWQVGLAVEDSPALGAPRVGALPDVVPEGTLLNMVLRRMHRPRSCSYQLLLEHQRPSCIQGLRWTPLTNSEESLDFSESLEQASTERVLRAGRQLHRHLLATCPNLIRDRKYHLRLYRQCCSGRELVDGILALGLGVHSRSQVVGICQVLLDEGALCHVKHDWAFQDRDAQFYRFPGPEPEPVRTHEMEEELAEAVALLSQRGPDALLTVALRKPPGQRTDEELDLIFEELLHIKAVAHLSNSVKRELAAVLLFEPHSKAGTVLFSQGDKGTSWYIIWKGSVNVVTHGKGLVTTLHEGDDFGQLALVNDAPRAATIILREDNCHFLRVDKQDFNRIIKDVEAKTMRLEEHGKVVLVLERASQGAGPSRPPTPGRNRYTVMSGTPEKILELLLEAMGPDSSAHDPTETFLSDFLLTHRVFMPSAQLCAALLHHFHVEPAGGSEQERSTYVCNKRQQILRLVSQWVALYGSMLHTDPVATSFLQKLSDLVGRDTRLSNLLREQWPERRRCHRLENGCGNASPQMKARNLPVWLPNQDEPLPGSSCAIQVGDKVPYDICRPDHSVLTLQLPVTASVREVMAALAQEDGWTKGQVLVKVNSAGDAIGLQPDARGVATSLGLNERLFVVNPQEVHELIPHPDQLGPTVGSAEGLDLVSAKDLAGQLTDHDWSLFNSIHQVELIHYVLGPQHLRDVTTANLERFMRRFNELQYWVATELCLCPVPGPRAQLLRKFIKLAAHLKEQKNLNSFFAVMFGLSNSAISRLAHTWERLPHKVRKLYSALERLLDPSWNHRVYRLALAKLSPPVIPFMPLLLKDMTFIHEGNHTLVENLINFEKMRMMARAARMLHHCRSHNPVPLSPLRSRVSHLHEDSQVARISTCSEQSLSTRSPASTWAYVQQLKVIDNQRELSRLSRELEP
row,SMILES,"activity change, negative = inhibition"
1,COc1cccc(Nc2nnc(-c3cc4ccc(O)cc4oc3=O)s2)c1,129%
2,COc1cc2c3nnc(-c4ccc(F)cc4)c-3cn(Cc3cccc(C)c3)c2cc1OC,49.7%
3,CCCCn1nnnc1C(c1cc2ccccc2o1)N1CCCCC1 (configuration not stated),-8.42%
4,O=[N+]([O-])c1c(Nc2ccccn2)cc(Cl)c2nonc12,13%
5,Cc1ccc(-c2nc(S(=O)(=O)c3ccc(C)cc3)c(N3CCOCC3)o2)cc1,4.36%
6,Cc1ccc2oc(=O)n(Cc3ccc(OC(C)C)cc3)c2c1,-0.221%
7,c1ccc(-c2cnn3c(-c4ccccc4)c(-c4ccccc4)nc3n2)cc1,3.01%
8,Cn1ccc(=Nc2ccc(NC(=O)c3ccc(N=c4ccn(C)c5ccc([N+](=O)[O-])cc45)cc3)cc2)cc1,-22.4%
9,CCOc1ccc(-c2nn(-c3ccccc3)cc2/C=C2\SC(=S)N(C3CCS(=O)(=O)C3)C2=O)cc1 (configuration not stated),30.8%
10,O=C(O)c1ccc(COc2ccccc2/C=C2/NC(=O)N(c3cccc(Cl)c3)C2=O)cc1,5.8%
11,CCOc1ccc(C(=O)CCc2nc3ccccc3s2)cc1,-7.41% [at 30.8 µM]
12,COc1cccc(/C=N/NC(=O)c2[nH]nc3c2CCc2ccccc2-3)c1O,-1.68%
13,COC(=O)c1ccccc1-c1c2ccc(=N)cc-2oc2cc(N)ccc12,159%
14,C[n+]1ccc(/C=C/c2c[nH]c3ccccc23)cc1,174%
15,CN1CC=C2C(C#N)=C(N)C(C#N)(C#N)[C@H](c3cccc(Cl)c3)C2C1 (some centres not stated),33.9%
16,O=C(OCCN1C(=O)c2cccc3c(N4CCOCC4)ccc(c23)C1=O)c1ccc(Cl)cc1Cl,68.2% [at 30.8 µM]

# Biological target: Rap guanine nucleotide exchange factor 3 (Homo sapiens) (UniProt O95398)
# Experiment: Counterscreen qHTS for agonist of cAMP-regulated guanine nucleotide exchange factor 3 (EPAC1) (AID 1645889); also: nearly all actives have a fitted effect of over 40% in size; also: potency is read from the fitted curve at half-maximal effect; as to activation: % of control where 0% means no effect
# Conditions: EPAC1 Rap1B-BODIPY-GDP exchange, fluorescence; series mostly up to 154 µM; activation: at the top concentration
# Procedure, shortened: as §1
SMILES,Potency,activation [%]
CCOc1ccc(S(=O)(=O)Nc2cc(SCC(=O)O)c(O)c3ccccc23)cc1,56.2 µM (active),
Cc1cccc(N2CCCC2=Nc2ccc(Br)cc2C#N)c1,,6.4
COc1cc2c3nnc(-c4ccc(F)cc4)c-3cn(Cc3cccc(C)c3)c2cc1OC,,-83.4
CC(C)(C)C1COc2ccccc2N1C(=O)c1ccccc1Cl (configuration not stated),,7.3
Cc1ccc(CNC(=O)c2cccc3c2C(=O)c2ccc(N4CCC(C)CC4)cc2S3(=O)=O)cc1,11.2 µM (active),
C[n+]1ccc(/C=C/c2c[nH]c3ccccc23)cc1,35.5 µM (active),
